Where “and” joins values, the source holds several entries; their conditions need not be identical. Equal entries are not always repeated. Results filed as inconclusive are left out. Calls of active or inactive are those of the source. Unless noted, calls come from the whole dose curve; as a rule, active = well fitted curve in the direction sought with a large enough effect; inconclusive = small, poorly fitted or top-dose-only effect, or another doubt; inactive = no such curve, though single readings can be large; an effect the other way counts as inactive or inconclusive.
What was measured:
[1] = biological target: Glucocorticoid receptor (Homo sapiens) (UniProt P04150); assay: GR-GFP Redistribution (AID 450;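 active = compounds whose dose series gives a full or clear partial fitted curve of increased nuclear translocation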; note: potency is the fitted concentration of half-maximal effect); conditions: U2OS GR-GFP nuclear translocation, laser cytometry, 2 h
Sequence of Glucocorticoid receptor (Homo sapiens) (P04150 whole entry, looked up, the tested form may be a part): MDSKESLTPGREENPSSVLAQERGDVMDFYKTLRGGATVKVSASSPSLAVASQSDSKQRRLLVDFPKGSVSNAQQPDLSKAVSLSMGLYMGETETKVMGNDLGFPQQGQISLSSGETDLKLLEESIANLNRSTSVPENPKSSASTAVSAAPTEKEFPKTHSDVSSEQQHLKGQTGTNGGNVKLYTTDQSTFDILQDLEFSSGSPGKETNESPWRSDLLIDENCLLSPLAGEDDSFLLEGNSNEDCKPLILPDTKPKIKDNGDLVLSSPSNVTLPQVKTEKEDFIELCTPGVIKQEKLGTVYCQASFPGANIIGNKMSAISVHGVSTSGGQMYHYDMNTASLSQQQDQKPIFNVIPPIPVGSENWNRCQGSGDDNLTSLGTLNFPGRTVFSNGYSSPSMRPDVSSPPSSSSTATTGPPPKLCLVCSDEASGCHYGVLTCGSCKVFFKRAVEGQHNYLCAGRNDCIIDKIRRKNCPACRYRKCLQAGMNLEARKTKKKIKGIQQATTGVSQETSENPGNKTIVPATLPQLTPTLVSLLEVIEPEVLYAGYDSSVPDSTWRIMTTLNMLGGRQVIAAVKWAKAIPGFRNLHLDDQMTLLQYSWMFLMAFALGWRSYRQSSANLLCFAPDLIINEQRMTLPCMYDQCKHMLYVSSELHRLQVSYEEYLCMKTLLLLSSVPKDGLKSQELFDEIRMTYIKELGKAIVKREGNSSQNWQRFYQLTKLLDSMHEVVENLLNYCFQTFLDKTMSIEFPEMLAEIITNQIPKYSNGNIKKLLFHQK

[2] = biological target: Glucocorticoid receptor (Homo sapiens) (UniProt P04150); assay: GR-EFC Redistribution (AID 451; calls by dose curve; note: potency is the fitted concentration of half-maximal effect); conditions: CHO-K1 GR-EFC translocation, beta-gal luminescence, 2 h
Outline: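 CHO-K1 cells expressing nuclear EA and GR-ED fragments of b-gal; compounds titrated up to 46 uM final, 2 h at 37 C. GR nuclear translocation read as complemented b-gal luminescence after 1 h RT detection.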

[3] = biological target: 3',5'-cyclic-AMP phosphodiesterase 4B (Homo sapiens) (UniProt Q07343); assay: qHTS Assay for Inhibitors of PDE-IV (AID 607; active = well fitted activation curve with a large enough effect in the main read-out, with a control signal flat, not every such curve was filed as active; note: % of control where 0% means no effect); conditions: HEK293 ACTOne CNG channel cells, membrane potential fluorescence; series mostly up to 22.9 µM
Sequence of 3',5'-cyclic-AMP phosphodiesterase 4B (Homo sapiens) (Q07343 whole entry, looked up): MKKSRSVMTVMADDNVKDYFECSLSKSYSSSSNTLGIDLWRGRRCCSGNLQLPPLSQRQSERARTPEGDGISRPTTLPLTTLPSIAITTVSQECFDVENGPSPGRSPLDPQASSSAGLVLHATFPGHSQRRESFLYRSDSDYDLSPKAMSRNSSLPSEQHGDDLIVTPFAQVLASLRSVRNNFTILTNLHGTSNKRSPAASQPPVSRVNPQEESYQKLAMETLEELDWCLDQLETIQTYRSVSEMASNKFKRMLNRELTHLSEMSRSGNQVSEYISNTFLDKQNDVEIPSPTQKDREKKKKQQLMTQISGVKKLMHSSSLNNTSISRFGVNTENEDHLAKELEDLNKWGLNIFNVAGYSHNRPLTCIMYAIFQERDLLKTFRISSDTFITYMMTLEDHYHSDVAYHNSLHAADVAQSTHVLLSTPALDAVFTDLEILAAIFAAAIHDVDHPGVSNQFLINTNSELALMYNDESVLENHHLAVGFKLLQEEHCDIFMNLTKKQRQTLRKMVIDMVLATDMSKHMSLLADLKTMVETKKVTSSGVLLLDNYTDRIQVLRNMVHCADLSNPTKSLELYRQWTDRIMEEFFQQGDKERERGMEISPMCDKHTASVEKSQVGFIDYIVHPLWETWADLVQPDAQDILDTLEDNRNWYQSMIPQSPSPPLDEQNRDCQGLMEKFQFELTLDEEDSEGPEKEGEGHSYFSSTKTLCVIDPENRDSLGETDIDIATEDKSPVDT
Outline: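 ACTOne HEK293 cells carry a modified cAMP-gated CNG channel and express endogenous PDE4; plated 1000 cells/well, compounds up to 22.9 uM final. Membrane-potential dye fluorescence (ex 535/em 590) was read; parental cells received 10 uM forskolin + 100 uM RO 20-1724.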

[4] = qHTS Assay for Lipid Storage Modulators (AID 1519; calls by dose curve); conditions: Drosophila S3 cells, BODIPY lipid droplet/cell ratio, laser cytometry, cells loaded with oleic acid; for activity change, negative = inhibition: at 57.5 µM (top of the series)
Outline: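 Cells seeded at 5,000 per well were treated with compounds over a concentration series and loaded with oleic acid (400 uM, as added). Lipid droplet fluorescence (488 nm excitation, 500-530 nm channel) was read by laser-scanning cytometry and normalized to 20 uM Triacsin C.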

[5] = biological target: DNA dC->dU-editing enzyme APOBEC-3G (Homo sapiens) (UniProt Q9HC16); assay: qHTS for inhibitors of Vif-A3G interactions: Validation (AID 588379); conditions: Vif-A3G protein interaction assay; series mostly up to 46.1 µM; note: 0% is about no effect
Sequence of DNA dC->dU-editing enzyme APOBEC-3G (Homo sapiens) (Q9HC16 whole entry, looked up): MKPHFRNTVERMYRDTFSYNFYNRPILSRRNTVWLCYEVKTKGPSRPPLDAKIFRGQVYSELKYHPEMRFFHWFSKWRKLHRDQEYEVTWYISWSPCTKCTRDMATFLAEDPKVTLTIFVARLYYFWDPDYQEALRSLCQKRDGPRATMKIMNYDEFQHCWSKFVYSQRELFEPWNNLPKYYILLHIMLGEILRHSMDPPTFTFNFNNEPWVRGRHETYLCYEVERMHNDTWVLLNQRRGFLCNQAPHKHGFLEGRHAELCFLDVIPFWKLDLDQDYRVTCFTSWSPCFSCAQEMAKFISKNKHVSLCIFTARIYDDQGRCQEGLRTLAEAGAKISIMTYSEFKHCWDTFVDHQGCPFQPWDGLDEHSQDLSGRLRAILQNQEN
Outline: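 Yellow fluorescence (Ex 488, Em 500-530) of Vif-coexpressing HeLa A3G-eYFP cells, scanned by Acumen cytometer, reports blocked A3G degradation. Cells plated at 700/well overnight at 37 deg C before compound addition, then a further overnight compound incubation at 37 deg C.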

[6] = tested on: Zika virus NS2B-NS3 protease; assay: Primary screen GU AMC qHTS for Zika virus inhibitors (AID 1347154); conditions: Zika NS2B-NS3 unlinked protease, AMC fluorogenic substrate; series mostly up to 54.1 µM;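 note: 0% = no-inhibitor control and -100% = no-enzyme control; nearly all actives have a fitted effect of over 70% in size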
Outline: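 Unlinked Zika NS2B hydrophilic domain–NS3 protease complex at 25 nM in 10 mM Tris-HCl pH 8.0, 0.01% Tween 20, with an AMC peptide substrate. Fluorescence change (340/450 nm) over 15 min at room temperature, normalized to controls, fitted to 4-parameter Hill.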

[7] = Primary qHTS for small molecule stabilizers of the endoplasmic reticulum resident proteome: Secreted ER Calcium Modulated Protein (SERCaMP) assay (AID 1508630); conditions: SH-SY5Y GLuc-SERCaMP (Gaussia luciferase released on ER calcium loss) secretion, thapsigargin, luminescence; series mostly up to 38.4 µM; note: % is set by controls: 0 for no effect and ±100 for the full control effect
Outline: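 The SH-SY5Y reporter protocol was run at 3 concentrations up to 38.3 uM (primary) or 11 concentrations (follow-up): 16 h compound, 100 nM thapsigargin for 4 h, then extracellular luciferase luminescence.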

[8] = biological target: Mitogen-activated protein kinase 10 (Mus musculus) (UniProt Q61831); assay: JNK3 AlphaScreen Assay (AID 530; active = well fitted curve in either direction with a large enough effect, not every such curve was filed as active;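 note: kinase came from lysate of stimulated human HepG2 cells; signal reports phosphorylation of biotinylated GST-cJun 1-79 at Ser73 with 10 µM ATP; % is set by controls: 0 for no effect and ±100 for the full control effect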); conditions: JNK3 lysate, c-Jun phosphorylation; series mostly up to 57.1 µM
Outline: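 HepG2 lysate (IL-1b/TNFa pre-activated) + biotin-GST-cJun 1-79 + anti-pSer73 cJun; cpd titration, 15 min RT; ATP 10 uM start; Tris pH 7.6, MgCl2, DTT, vanadate; beads in EDTA buffer; AlphaScreen.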

[9] = biological target: Ubiquitin carboxyl-terminal hydrolase 1 (Homo sapiens) (UniProt O94782); assay: Inhibitors of USP1/UAF1: Pilot qHTS (AID 504865); conditions: purified USP1/UAF1, Ub-rhodamine cleavage fluorescence; series mostly up to 114 µM;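 note: rhodamine fluorescence freed from ubiquitin-rhodamine substrate followed over time; top concentration of the series differs between compounds; % is set by controls: 0 for no effect and ±100 for the full control effect; nearly all actives have a fitted effect of over 35% in size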
Sequence of Ubiquitin carboxyl-terminal hydrolase 1 (Homo sapiens) (O94782 whole entry, looked up): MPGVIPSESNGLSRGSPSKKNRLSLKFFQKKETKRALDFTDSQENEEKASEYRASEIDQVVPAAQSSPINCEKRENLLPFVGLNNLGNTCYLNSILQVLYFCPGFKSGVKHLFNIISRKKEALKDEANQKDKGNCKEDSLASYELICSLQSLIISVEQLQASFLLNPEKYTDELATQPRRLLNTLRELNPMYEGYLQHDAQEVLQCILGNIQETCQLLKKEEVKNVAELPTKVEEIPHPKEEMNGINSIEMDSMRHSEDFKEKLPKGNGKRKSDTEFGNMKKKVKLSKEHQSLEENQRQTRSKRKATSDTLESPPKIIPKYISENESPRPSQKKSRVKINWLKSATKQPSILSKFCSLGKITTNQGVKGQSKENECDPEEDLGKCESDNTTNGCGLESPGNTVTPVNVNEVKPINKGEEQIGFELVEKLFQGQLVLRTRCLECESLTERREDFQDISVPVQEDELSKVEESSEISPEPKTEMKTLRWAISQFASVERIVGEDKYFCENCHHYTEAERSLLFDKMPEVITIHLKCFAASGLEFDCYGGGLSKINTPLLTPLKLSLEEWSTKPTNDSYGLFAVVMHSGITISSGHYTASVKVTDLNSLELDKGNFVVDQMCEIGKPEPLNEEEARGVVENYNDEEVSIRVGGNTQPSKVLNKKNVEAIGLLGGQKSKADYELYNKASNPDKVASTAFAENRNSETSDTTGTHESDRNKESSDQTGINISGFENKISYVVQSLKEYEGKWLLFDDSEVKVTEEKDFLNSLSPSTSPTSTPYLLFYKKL
Outline: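 Enzyme-free wells gave the negative control, while test wells held 1nM USP1/UAF1 preincubated with compound for 15 min at room temperature. Ub-Rho at 150nM final started the reaction, and fluorescence at 480/540 nm was recorded kinetically.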

[10] = biological target: Cytochrome P450 2C19 (Homo sapiens) (UniProt P33261); assay: qHTS Assay for Inhibitors and Substrates of Cytochrome P450 2C19 (AID 899); conditions: recombinant CYP2C19, luciferin-H EGE luminescence; series mostly up to 57.1 µM; note: nearly all actives have a fitted effect of over 60% in size; note: potency is the fitted concentration of half-maximal effect
Sequence of Cytochrome P450 2C19 (Homo sapiens) (P33261 whole entry, looked up): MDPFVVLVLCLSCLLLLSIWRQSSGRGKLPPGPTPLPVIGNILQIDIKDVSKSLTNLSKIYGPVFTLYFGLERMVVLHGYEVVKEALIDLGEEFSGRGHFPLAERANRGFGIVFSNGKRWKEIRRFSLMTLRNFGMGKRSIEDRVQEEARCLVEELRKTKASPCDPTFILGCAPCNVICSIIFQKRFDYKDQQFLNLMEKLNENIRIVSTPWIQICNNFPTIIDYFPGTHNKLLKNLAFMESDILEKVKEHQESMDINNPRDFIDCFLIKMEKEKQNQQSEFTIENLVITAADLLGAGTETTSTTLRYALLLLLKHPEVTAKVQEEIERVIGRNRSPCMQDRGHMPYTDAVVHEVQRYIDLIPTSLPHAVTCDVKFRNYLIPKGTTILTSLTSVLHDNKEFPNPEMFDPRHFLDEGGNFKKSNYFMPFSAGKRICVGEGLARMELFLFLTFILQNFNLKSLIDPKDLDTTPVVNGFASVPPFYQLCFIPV
Outline: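 5 nM human CYP2C19 with 10uM Luciferin-H EGE (at KM) in 50mM KPO4, compound preincubated 10 min at 37C, then NADPH regeneration for 60 min at 37C. Luciferin read by luminescence after detection reagent; normalized to 57uM ketoconazole as full inhibition.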

[11] = biological target: Cytochrome P450 1A2 (Homo sapiens) (UniProt P05177); assay: p450-cyp1a2 (AID 410; calls by dose curve; note: potency is the fitted concentration of half-maximal effect); conditions: recombinant CYP1A2, luciferin-ME demethylation, luminescence; series mostly up to 57 µM
Sequence of Cytochrome P450 1A2 (Homo sapiens) (P05177 whole entry, looked up): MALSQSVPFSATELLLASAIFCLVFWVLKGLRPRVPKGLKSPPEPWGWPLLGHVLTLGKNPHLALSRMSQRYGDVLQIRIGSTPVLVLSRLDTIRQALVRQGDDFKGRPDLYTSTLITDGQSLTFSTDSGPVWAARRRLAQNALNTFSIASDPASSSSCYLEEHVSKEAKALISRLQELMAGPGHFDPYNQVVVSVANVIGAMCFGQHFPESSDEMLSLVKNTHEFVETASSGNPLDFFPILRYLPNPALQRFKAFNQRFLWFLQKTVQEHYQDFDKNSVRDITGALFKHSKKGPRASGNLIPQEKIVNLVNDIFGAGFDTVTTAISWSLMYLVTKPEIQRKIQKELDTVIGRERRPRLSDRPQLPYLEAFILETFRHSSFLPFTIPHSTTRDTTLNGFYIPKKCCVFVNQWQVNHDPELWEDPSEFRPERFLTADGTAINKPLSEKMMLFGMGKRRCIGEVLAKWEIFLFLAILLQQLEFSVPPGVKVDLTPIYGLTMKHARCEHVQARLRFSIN
Outline: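 20nM CYP1A2, 100uM Luciferin-ME (=Km), 100mM KPO4; cpd 10 min RT; +NADPH regen, 60 min RT; stop/detect 20 min; luminescence. Normalized to furafylline 57 uM = full inhibition.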

[12] = biological target: Cytochrome P450 2C9 (Homo sapiens) (UniProt P11712); assay: qHTS Assay for Inhibitors and Substrates of Cytochrome P450 2C9 (AID 883); conditions: recombinant CYP2C9, luciferin-H luminescence, 60 min; series mostly up to 57.1 µM; note: potency is the fitted concentration of half-maximal effect; nearly all actives have a fitted effect of over 60% in size
Sequence of Cytochrome P450 2C9 (Homo sapiens) (P11712 whole entry, looked up): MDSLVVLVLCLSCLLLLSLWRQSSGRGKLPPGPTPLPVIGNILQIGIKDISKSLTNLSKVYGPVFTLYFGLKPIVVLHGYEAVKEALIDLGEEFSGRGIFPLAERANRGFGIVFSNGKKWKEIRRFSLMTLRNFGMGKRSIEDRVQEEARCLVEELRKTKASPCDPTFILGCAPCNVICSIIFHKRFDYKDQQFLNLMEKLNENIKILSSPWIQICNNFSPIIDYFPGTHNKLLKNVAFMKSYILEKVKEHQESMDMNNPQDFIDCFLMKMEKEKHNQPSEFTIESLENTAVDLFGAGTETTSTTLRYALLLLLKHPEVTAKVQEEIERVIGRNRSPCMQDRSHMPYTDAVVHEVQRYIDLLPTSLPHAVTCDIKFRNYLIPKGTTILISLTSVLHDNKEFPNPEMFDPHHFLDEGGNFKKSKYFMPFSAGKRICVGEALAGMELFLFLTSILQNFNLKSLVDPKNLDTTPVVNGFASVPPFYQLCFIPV
Outline: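 Human CYP2C9 (10nM) with Luciferin-H at 100uM (its KM) in 25mM KPO4; compound preincubated 10 min at 37C, then NADPH regeneration for 60 min at 37C. Luciferin read by luminescence after detection reagent; normalized to 57uM sulphaphenazole as full inhibition.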

[13] = biological target: Cytochrome P450 3A4 (Homo sapiens) (UniProt P08684); assay: qHTS Assay for Activators of Cytochrome P450 3A4 (AID 885); conditions: recombinant CYP3A4, Luciferin-PPXE luminescence, 60 min; series mostly up to 57.1 µM; note: nearly all actives have a fitted effect of over 65% in size
Sequence of Cytochrome P450 3A4 (Homo sapiens) (P08684 whole entry, looked up): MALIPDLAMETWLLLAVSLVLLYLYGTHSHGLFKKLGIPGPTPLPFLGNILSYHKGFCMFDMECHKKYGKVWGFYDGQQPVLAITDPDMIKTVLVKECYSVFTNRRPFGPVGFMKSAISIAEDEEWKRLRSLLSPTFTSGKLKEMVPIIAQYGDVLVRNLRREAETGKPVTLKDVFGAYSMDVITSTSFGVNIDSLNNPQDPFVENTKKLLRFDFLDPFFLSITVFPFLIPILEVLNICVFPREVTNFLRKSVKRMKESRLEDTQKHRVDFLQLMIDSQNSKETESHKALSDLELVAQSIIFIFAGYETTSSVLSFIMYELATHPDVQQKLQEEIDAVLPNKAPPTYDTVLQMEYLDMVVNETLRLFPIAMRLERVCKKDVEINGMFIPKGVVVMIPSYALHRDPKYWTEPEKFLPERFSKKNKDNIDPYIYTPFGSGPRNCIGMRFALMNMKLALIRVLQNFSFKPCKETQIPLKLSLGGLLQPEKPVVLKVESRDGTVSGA
Outline: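 CYP3A4 activity: Luciferin-PPXE O-dealkylation, 25uM substrate, 200mM KPO4, RT throughout. Read-out is luciferase luminescence; higher values reflect activation.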

[14] = NFAT Signaling Pathway (AID 444; active = well fitted curve in either direction with a large enough effect, not every such curve was filed as active;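 note: carbachol stimulus at about its EC50 of 1 µM final; % is set by controls: 0 for no effect and ±100 for the full control effect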); conditions: Jurkat NFAT-bla M1, carbachol, beta-lactamase ratio, 5 h
Outline: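 Jurkat cells with NFAT-driven β-lactamase reporter and co-expressed M1 receptor, stimulated with carbachol (final 1 uM, ~EC50), compound titration, 5 h at 37 °C. CCF4 loaded 1 h at RT; 460/530 nm ratio gave %activity and AC50.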

[15] = Stat Signaling Pathway (AID 446; active = well fitted curve in either direction with a large enough effect, not every such curve was filed as active;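 note: ME-180 cervical cancer cells given 40 pM IL-6 alongside compound; SIE-controlled beta-lactamase reporter measured as 460/530 nm FRET emission ratio; % is set by controls: 0 for no effect and ±100 for the full control effect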); conditions: ME-180 (cervical carcinoma) SIE beta-lactamase reporter, IL-6 stimulated, 5 h
Outline: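 Compound effects on IL-6-induced STAT reporter activity were measured in ME-180 cells. After overnight culture, cells were co-treated with 40 pM IL-6 for 5 hrs before beta-lactamase substrate loading at room temperature.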

[16] = biological target: Guanine nucleotide-binding protein G(i) subunit alpha-1 (Homo sapiens) (UniProt P63096); assay: qHTS Assay for Inhibitors of RGS12 GoLoco Motif Activity (Green Fluorophore) (AID 879); conditions: Galphai1/FITC-RGS12 GoLoco peptide, fluorescence polarization; series mostly up to 57.1 µM;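 note: 0% = labeled peptide with Gαi1 and full inhibition = labeled peptide alone without protein; negative values mean loss of peptide binding seen as reduced polarization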
Outline: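 A drop in FITC polarization marked displacement of the FITC-tagged RGS12 GoLoco peptide (10 nM) from Gαi1 (50 nM). Compounds were incubated 10 min at room temperature in Tris pH 7.5 buffer containing 150 mM NaCl, 0.1 mM GDP and 0.05% NP40; unlabeled peptide titration served as control.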

[17] = biological target: Pyruvate kinase (Leishmania mexicana) (UniProt Q27686); assay: qHTS Validation Assay for Inhibitors of Leishmania Mexicana Pyruvate Kinase (AID 945);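 note: 0% = DMSO only neutral control wells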; conditions: purified L. mexicana pyruvate kinase, enzyme activity, E451W mutant enzyme; series mostly up to 57.5 µM
Outline: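 The enzyme is a highly purified E451W mutant of LmPYK used at 0.2 nM. It converts 0.5 mM PEP and 0.1 mM ADP over 1 h at room temperature; product ATP is quantified by luciferase luminescence relative to DMSO controls.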

[18] = biological target: Pyruvate kinase PKM (Homo sapiens) (UniProt P14618); assay: qHTS Assay for Activators of Human Muscle Pyruvate Kinase (AID 954; active = well fitted curve in the direction sought with a large enough effect, not every such curve was filed as active;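 note: 0% = uninhibited enzyme and -100% = no enzyme or full thiadiazolimine inhibition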); conditions: purified human muscle pyruvate kinase, luciferase-coupled luminescence, 1 h; series mostly up to 57.5 µM
Outline: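 A coupled luminescent readout tracked ATP made from ADP by purified PKM2. Final conditions included 0.1 nM enzyme, PEP and ADP at 0.5 and 0.1 mM, pH 7.2 imidazole buffer with BSA, and a one-hour room-temperature reaction.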

[19] = biological target: Alpha-galactosidase A (Homo sapiens) (UniProt P06280); assay: Counterscreen for Glucocerebrosidase Inhibitors: qHTS Assay for Human alpha-Galactosidase at pH 4.5 (AID 992); conditions: purified enzyme, fluorogenic substrate; series mostly up to 76.9 µM; note: 0% is about no effect
Outline: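 Citrate buffer pH 4.5, Tween-20 0.005%. Enzyme 2 nM, substrate 80 uM, 20 min RT. Stop pH 10. Fluorescence Ex 365/Em 440. AC50 by Hill fit.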

[20] = biological target: alpha-glucosidase (Oryza sativa, rice) (UniProt Q653V4); assay: Counterscreen for Glucocerebrosidase Inhibitors: qHTS Assay for Rice alpha-Glucosidase at pH 5.0 (AID 997); conditions: rice alpha-glucosidase enzyme activity; series mostly up to 76.9 µM;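 note: 0% = full activity with enzyme and -100% = basal without enzyme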
Outline: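 Endpoint fluorogenic assay at pH 5.0: compounds (0.7 nM to 77 uM) titrated against 4 nM rice enzyme and 400 uM 4-MU-alpha-glucoside for 20 min at room temperature; NaOH/glycine stop, read ex 365/em 440 nm, Hill-fitted AC50.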

[21] = measured here: cell count channel max response
[22] = measured here: lipid channel max response

CCNC(=O)[C@H]1O[C@H](n2cnc3c(N)nc(NCCc4ccc(CCC(=O)O)cc4)nc32)[C@@H](O)[C@@H]1O
-19.8%: max response [4, 22]
-14.7%: max response [4, 21]
inactive: Potency [1] > 46 µM | Potency [2] > 46 µM | Potency [3] | activity change, negative = inhibition [4] -4.61% | Potency [5] | Potency [6] | Potency [7]

Cc1cc(C(=O)O)ccc1[C@H](N)C(=O)O
inactive: Potency [1] > 46 µM | Potency [8] | activity change, negative = inhibition [4] 1.88% | Potency [9] | Potency [5] | Potency [6] | Potency [7]
7.87%: max response [4, 21]
9.03%: max response [4, 22]

N[C@@](C(=O)O)(c1ccc(P(=O)(O)O)cc1)C1CC1
-1.11%: max response [4, 22]
inactive: Potency [1] > 46 µM | Potency [2] > 46 µM | Potency [8] | activity change, negative = inhibition [4] -7.82% | Potency [5] | Potency [6] | Potency [7]
3.93%: max response [4, 21]

O=C(O)[C@H]1CN[C@H](C(=O)O)C1
inactive: Potency [1] > 46 µM | Potency [2] > 46 µM | Potency [8] | Potency [10] | activity change, negative = inhibition [4] 1.7% | Potency [9] | Potency [5] | Potency [6] | Potency [7]
-9.77%: max response [4, 21]
-9.55%: max response [4, 22]

O=C1CC2(CCCC2)CC(=O)N1CCNC[C@H]1COc2ccccc2O1
17.5%: max response [4, 22]
16.6%: max response [4, 21]
inactive: Potency [3] | activity change, negative = inhibition [4] -0.603% | Potency [9] | Potency [5] | Potency [6] | Potency [7]

CCCCCCCCCCCCCCCC(=O)N[C@H](CN1CCOCC1)[C@H](O)c1ccccc1
inactive: activity change, negative = inhibition [6] 6.98% [at 6.83 µM] | activity change, negative = inhibition [7] 2.84% [at 3.88 µM]

OCCOCCN1CCN(Cc2cccc(Oc3ccccc3)c2)CC1
inactive: Potency [6] | Potency [7]

COC(=O)C1=C(C)NC(C)=C([N+](=O)[O-])[C@@H]1c1ccccc1C(F)(F)F
inactive: Potency [2] > 46 µM | Potency [13] | Potency [5] | Potency [6] | Potency [7]
active: Potency [11] 39.8 µM | Potency [12] 158 nM | Potency [10] 126 nM

COc1cc(CNC(=O)CCCC/C=C\C(C)C)ccc1O
inactive: activity change, negative = inhibition ([14]; at 17.2 µM (top of the series)) -1.65% | activity, negative = inhibition ([15]; at 17.2 µM (top of the series)) -15.5% | Potency [1] > 20.6 µM and > 46 µM | Potency [2] > 20.6 µM and > 46 µM | Potency [3] | Potency [13] | Potency [5] | Potency [6] | Potency [7]
active: Potency [11] 1.58 µM and 2 µM and 3.16 µM | Potency [12] 2 µM and 1.26 µM | Potency [10] 7.94 µM and 6.31 µM

COC(=O)C1=C(C)NC(C)=C([N+](=O)[O-])[C@H]1c1ccccc1C(F)(F)F
active: Potency [12] 15.8 µM and 2 µM | Potency [10] 1.26 µM and 158 nM
inactive: activity change, negative = inhibition ([14]; at 38 µM (top of the series)) -15.3% | activity, negative = inhibition ([15]; at 38 µM (top of the series)) 13.2% | Potency [1] > 46 µM | Potency [2] > 46 µM | Potency [3] | outcome [16] | Potency [13] | Potency [17] | outcome [18] | outcome [19] | outcome [20] | Potency [5] | Potency [6] | Potency [7]

From PubChem BioAssay (NCATS)
